The panel holds about 79,000 compounds, 15% with a hit somewhere; the sample as a whole holds those more often. Unmarked numbers belong to inactive results. The source made the active and inactive calls. Rule as the data show it: active = growth inhibition above about 70%; inactive = the rest.
Columns and labels:
[1] = NCI Yeast Anticancer Drug Screen. Data for the rad52 strain (AID 147);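 also: 0% = growth of vehicle-treated control cultures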; conditions: S. cerevisiae rad52 mutant growth inhibition, hits give high values
Procedure, shortened: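 Vehicle-treated cultures served as the reference for growth inhibition of compound-exposed yeast bearing a DNA repair mutation.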

[2] = NCI Yeast Anticancer Drug Screen. Data for the wt1 strain (AID 149);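 also: 0% = growth of vehicle-treated wt1 cultures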; conditions: S. cerevisiae wt1 strain (SPY 50644) growth inhibition, hits give high values
Procedure, shortened: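 Measured: growth of wt1 yeast under compound versus vehicle treatment, reported as inhibition.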

[3] = NCI Yeast Anticancer Drug Screen. Data for the rad50EPP+ strain (AID 151);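 also: 0% = growth of vehicle-treated control cultures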; conditions: S. cerevisiae rad50 mutant strain, hits give high values
Procedure, shortened: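 In this screen, rad50EPP+ yeast were exposed to compounds. Growth inhibition was scored against vehicle-treated controls.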

[4] = NCI Yeast Anticancer Drug Screen. Data for the mgt1 strain (AID 153); conditions: S. cerevisiae mgt1 mutant growth inhibition, hits give high values
Procedure, shortened: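 mgt1 strain exposed; growth vs vehicle control recorded as inhibition.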

[5] = NCI Yeast Anticancer Drug Screen. Data for the rad50 strain (AID 155);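 also: 0% = growth of vehicle-only cultures of the same strain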; conditions: S. cerevisiae rad50 strain growth inhibition, hits give high values
Procedure, shortened: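 Growth of the mutant yeast was measured after compound exposure and referenced to vehicle-treated cultures.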

[6] = NCI Yeast Anticancer Drug Screen. Data for the mec2-1 strain (AID 157); conditions: S. cerevisiae mec2-1 strain, hits give high values
Procedure, shortened: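 Vehicle-treated cultures served as reference for growth inhibition of compound-exposed mec2-1 yeast.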

[7] = NCI Yeast Anticancer Drug Screen. Data for the rad14 strain (AID 159);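 also: 0% = growth of vehicle-treated control cultures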; conditions: S. cerevisiae rad14 strain growth inhibition, hits give high values
Procedure, shortened: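 Here, inhibition of yeast growth was measured after compound exposure, using a strain with a genetic defect in DNA damage repair and vehicle-treated cultures as the reference.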

[8] = NCI Yeast Anticancer Drug Screen. Data for the sgs1 mgt1 strain (AID 161);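 also: 0% = growth of cultures given vehicle only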; conditions: S. cerevisiae sgs1 mgt1 strain, hits give high values
Procedure, shortened: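 Test agents were incubated with a DNA-repair-mutant yeast strain. Growth was then read and compared against vehicle-treated controls.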

[9] = NCI Yeast Anticancer Drug Screen. Data for the CLN2oe strain (AID 163);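 also: 0% = growth of vehicle-only control cultures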; conditions: S. cerevisiae CLN2oe strain, hits give high values
Procedure, shortened: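 Inhibition relative to vehicle-treated yeast is reported. Cells: strain with genetic alteration in cell-cycle control, grown with compound.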

[10] = NCI Yeast Anticancer Drug Screen. Data for the cln2 rad14 strain (AID 165);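 also: 0% = growth equal to vehicle treated cultures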; conditions: S. cerevisiae cln2 rad14 strain, hits give high values
Procedure, shortened: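 Each compound was tested on cln2 rad14 yeast. Inhibition of growth was calculated against vehicle-exposed controls.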

[11] = NCI Yeast Anticancer Drug Screen. Data for the bub3 strain (AID 167); conditions: S. cerevisiae bub3 mutant strain, hits give high values
Procedure, shortened: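 Whole-cell yeast assay. The mutant strain was incubated with compounds, and growth inhibition was determined by comparison with vehicle-treated cells.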

[12] = NCI Yeast Anticancer Drug Screen. Data for the wt2 strain (AID 169);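 also: 0% = growth of vehicle-treated yeast cultures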; conditions: S. cerevisiae wt2 strain growth inhibition, hits give high values
Procedure, shortened: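 Inhibition of yeast growth was determined after compound treatment, normalised to controls receiving only vehicle.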

[13] = NCI Yeast Anticancer Drug Screen. Data for the mlh1 strain (AID 171);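 also: 0% = growth of vehicle-treated control cultures of the same strain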; conditions: S. cerevisiae mlh1 strain growth inhibition, hits give high values
Procedure, shortened: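 Vehicle-normalised growth inhibition of a repair- or checkpoint-altered yeast strain following compound treatment.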

[14] = NCI Yeast Anticancer Drug Screen. Data for the sgs1 strain (AID 173);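 also: 0% = growth of vehicle-only control cultures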; conditions: S. cerevisiae sgs1 mutant, hits give high values
Procedure, shortened: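 Screen format: yeast with repair or checkpoint alterations, compound exposure, growth read relative to vehicle.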

[15] = NCI Yeast Anticancer Drug Screen. Data for the mlh1 rad18 strain (AID 175); conditions: S. cerevisiae mlh1 rad18 strain growth inhibition, hits give high values
Procedure, shortened: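 Vehicle-treated cultures served as the reference for growth inhibition in a yeast strain carrying DNA damage repair alterations exposed to each compound.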

[16] = NCI Yeast Anticancer Drug Screen. Data for the rad18 strain (AID 177); conditions: S. cerevisiae rad18 mutant growth inhibition, hits give high values
Procedure, shortened: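 Test articles were incubated with altered yeast defective in DNA damage repair. Results are given as inhibition of growth versus vehicle.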

[17] = at 5.0 µM (retest, dose inferred, filed as 0.5)
[18] = at 50.0 µM (retest, dose inferred, filed as 5.0)

COC1C=COC2(C)Oc3c(C)c(O)c4c(c3C2=O)/C(=N/C2CCC(O)OC2C)C=C(NC(=O)/C(C)=C\C(=O)C2CC2C(O)C(C)C(O)C(C)C(OC(C)=O)C1C)C4=O (stereo unspecified)
growth inhibition ([1]; at 1.2 µM): 0%
growth inhibition ([1]; at 3.7 µM): -2%
growth inhibition ([1]; at 11.0 µM): -4%
growth inhibition ([1]; at 33.0 µM): 17%
growth inhibition ([1]; at 100.0 µM): 92% (active)
growth inhibition ([2]; at 1.2 µM): 0%
growth inhibition ([2]; at 3.7 µM): 0%
growth inhibition ([2]; at 11.0 µM): 1%
growth inhibition ([2]; at 33.0 µM): -1%
growth inhibition ([2]; at 100.0 µM): 11%
growth inhibition ([3]; at 1.2 µM): -2%
growth inhibition ([3]; at 3.7 µM): -10%
growth inhibition ([3]; at 11.0 µM): -14%
growth inhibition ([3]; at 33.0 µM): -7%
growth inhibition ([3]; at 100.0 µM): -6%
growth inhibition ([4]; at 1.2 µM): 0%
growth inhibition ([4]; at 3.7 µM): -4%
growth inhibition ([4]; at 11.0 µM): -1%
growth inhibition ([4]; at 33.0 µM): 29%
growth inhibition ([4]; at 100.0 µM): 80% (active)
growth inhibition ([5]; at 1.2 µM): -2%
growth inhibition ([5]; at 3.7 µM): -3%
growth inhibition [5, 17]: -16%
growth inhibition ([5]; at 11.0 µM): -2%
growth inhibition ([5]; at 33.0 µM): 10%
growth inhibition [5, 18]: 37%
growth inhibition ([5]; at 50.0 µM): 9.3%
growth inhibition ([5]; at 100.0 µM): 90% (active)
growth inhibition ([6]; at 1.2 µM): 0%
growth inhibition ([6]; at 3.7 µM): 0%
growth inhibition [6, 17]: 2%
growth inhibition ([6]; at 11.0 µM): -6%
growth inhibition ([6]; at 33.0 µM): 1%
growth inhibition [6, 18]: 27%
growth inhibition ([6]; at 50.0 µM): 30.6%
growth inhibition ([6]; at 100.0 µM): 92% (active)
growth inhibition ([7]; at 1.2 µM): -4%
growth inhibition ([7]; at 3.7 µM): -4%
growth inhibition ([7]; at 11.0 µM): -3%
growth inhibition ([7]; at 33.0 µM): 16%
growth inhibition ([7]; at 100.0 µM): 87% (active)
growth inhibition [8, 17]: -6%
growth inhibition [8, 18]: 56%
growth inhibition ([8]; at 50.0 µM): 33.5%
growth inhibition ([9]; at 1.2 µM): -11%
growth inhibition ([9]; at 3.7 µM): -11%
growth inhibition ([9]; at 11.0 µM): -8%
growth inhibition ([9]; at 33.0 µM): 3%
growth inhibition ([9]; at 100.0 µM): 53%
growth inhibition [10, 17]: 15%
growth inhibition [10, 18]: 57%
growth inhibition ([10]; at 50.0 µM): 81.4% (active)
growth inhibition ([11]; at 1.2 µM): -6%
growth inhibition ([11]; at 3.7 µM): -6%
growth inhibition [11, 17]: -19%
growth inhibition ([11]; at 11.0 µM): -2%
growth inhibition ([11]; at 33.0 µM): -5%
growth inhibition [11, 18]: 7%
growth inhibition ([11]; at 50.0 µM): 23.4%
growth inhibition ([11]; at 100.0 µM): 91% (active)
growth inhibition ([12]; at 1.2 µM): -1%
growth inhibition ([12]; at 3.7 µM): 1%
growth inhibition ([12]; at 11.0 µM): 0%
growth inhibition ([12]; at 33.0 µM): 28%
growth inhibition ([12]; at 100.0 µM): 94% (active)
growth inhibition ([13]; at 1.2 µM): 3%
growth inhibition ([13]; at 3.7 µM): 1%
growth inhibition ([13]; at 11.0 µM): -1%
growth inhibition ([13]; at 33.0 µM): 28%
growth inhibition ([13]; at 100.0 µM): 73% (active)
growth inhibition ([14]; at 1.2 µM): 0%
growth inhibition ([14]; at 3.7 µM): -76%
growth inhibition ([14]; at 11.0 µM): 3%
growth inhibition ([14]; at 33.0 µM): 37%
growth inhibition ([14]; at 100.0 µM): 89% (active)
growth inhibition [15, 17]: -7%
growth inhibition [15, 18]: 48%
growth inhibition ([15]; at 50.0 µM): 17.9%
growth inhibition ([16]; at 1.2 µM): 0%
growth inhibition ([16]; at 3.7 µM): 0%
growth inhibition ([16]; at 11.0 µM): -4%
growth inhibition ([16]; at 33.0 µM): 10%
growth inhibition ([16]; at 100.0 µM): 48%

CCc1ncnc2cc(OCC3CO3)c(OC)cc12 (stereo unspecified)
growth inhibition ([1]; at 1.2 µM): 7%
growth inhibition ([1]; at 3.7 µM): 46%
growth inhibition ([1]; at 11.0 µM): 66%
growth inhibition ([1]; at 33.0 µM): 82% (active)
growth inhibition ([1]; at 100.0 µM): 87% (active)
growth inhibition ([2]; at 1.2 µM): -9%
growth inhibition ([2]; at 3.7 µM): 8%
growth inhibition ([2]; at 11.0 µM): 3%
growth inhibition ([2]; at 33.0 µM): 6%
growth inhibition ([2]; at 100.0 µM): 20%
growth inhibition ([3]; at 1.2 µM): 8%
growth inhibition ([3]; at 3.7 µM): 31%
growth inhibition ([3]; at 11.0 µM): 31%
growth inhibition ([3]; at 33.0 µM): 47%
growth inhibition ([3]; at 100.0 µM): 74% (active)
growth inhibition ([4]; at 1.2 µM): -14%
growth inhibition ([4]; at 3.7 µM): -8%
growth inhibition ([4]; at 11.0 µM): -3%
growth inhibition ([4]; at 33.0 µM): 22%
growth inhibition ([4]; at 100.0 µM): 48%
growth inhibition ([5]; at 1.2 µM): 23%
growth inhibition ([5]; at 3.7 µM): 44%
growth inhibition [5, 17]: 72% (active)
growth inhibition ([5]; at 11.0 µM): 72% (active)
growth inhibition ([5]; at 33.0 µM): 85% (active)
growth inhibition [5, 18]: 92% (active)
growth inhibition ([5]; at 50.0 µM): 84.3% (active)
growth inhibition ([5]; at 100.0 µM): 91% (active)
growth inhibition ([6]; at 1.2 µM): 2%
growth inhibition ([6]; at 3.7 µM): 6%
growth inhibition [6, 17]: 26%
growth inhibition ([6]; at 11.0 µM): 22%
growth inhibition ([6]; at 33.0 µM): 75% (active)
growth inhibition [6, 18]: 92% (active)
growth inhibition ([6]; at 50.0 µM): 89.4% (active)
growth inhibition ([6]; at 100.0 µM): 91% (active)
growth inhibition ([7]; at 1.2 µM): 0%
growth inhibition ([7]; at 3.7 µM): 1%
growth inhibition ([7]; at 11.0 µM): 46%
growth inhibition ([7]; at 33.0 µM): 85% (active)
growth inhibition ([7]; at 100.0 µM): 94% (active)
growth inhibition [8, 17]: 79% (active)
growth inhibition [8, 18]: 93% (active)
growth inhibition ([8]; at 50.0 µM): 82.7% (active)
growth inhibition ([9]; at 1.2 µM): 20%
growth inhibition ([9]; at 3.7 µM): 15%
growth inhibition ([9]; at 11.0 µM): 27%
growth inhibition ([9]; at 33.0 µM): 30%
growth inhibition ([9]; at 100.0 µM): 52%
growth inhibition [10, 17]: 17%
growth inhibition [10, 18]: 79% (active)
growth inhibition ([10]; at 50.0 µM): 79.1% (active)
growth inhibition ([11]; at 1.2 µM): 17%
growth inhibition ([11]; at 3.7 µM): -7%
growth inhibition [11, 17]: 10%
growth inhibition ([11]; at 11.0 µM): 2%
growth inhibition ([11]; at 33.0 µM): 12%
growth inhibition [11, 18]: 47%
growth inhibition ([11]; at 50.0 µM): 17.9%
growth inhibition ([11]; at 100.0 µM): 43%
growth inhibition ([12]; at 1.2 µM): -26%
growth inhibition ([12]; at 3.7 µM): -15%
growth inhibition ([12]; at 11.0 µM): -14%
growth inhibition ([12]; at 33.0 µM): 13%
growth inhibition ([12]; at 100.0 µM): 72% (active)
growth inhibition ([13]; at 1.2 µM): -4%
growth inhibition ([13]; at 3.7 µM): -6%
growth inhibition ([13]; at 11.0 µM): 9%
growth inhibition ([13]; at 33.0 µM): 14%
growth inhibition ([13]; at 100.0 µM): 61%
growth inhibition ([14]; at 1.2 µM): 31%
growth inhibition ([14]; at 3.7 µM): 53%
growth inhibition ([14]; at 11.0 µM): 70% (active)
growth inhibition ([14]; at 33.0 µM): 82% (active)
growth inhibition ([14]; at 100.0 µM): 91% (active)
growth inhibition [15, 17]: 90% (active)
growth inhibition [15, 18]: 95% (active)
growth inhibition ([15]; at 50.0 µM): 81.2% (active)
growth inhibition ([16]; at 1.2 µM): 73% (active)
growth inhibition ([16]; at 3.7 µM): 84% (active)
growth inhibition ([16]; at 11.0 µM): 92% (active)
growth inhibition ([16]; at 33.0 µM): 91% (active)
growth inhibition ([16]; at 100.0 µM): 93% (active)
